Experimental data: the supplement of paper PMC10849652
About 8,800 targets were measured; listed, in parts, are those with a hit and a random draw of the rest. About 0.5% of all pairs of compound and target were hits.

Compound: O=C1NC(=O)C(c2cnc3ccccn23)=C1c1cn2c3c(cc(F)cc13)CN(C(=O)N1CCCCC1)CC2
Experiment: log2 fold change, soluble protein after heating vs DMSO (PISA); higher = thermal stabilisation; K562 lysate, 10 uM; active = over 0.2 and 3.5 SD of the protein, either way, in both replicates (recomputed)
Outline: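 Quantification was by TMTpro 16plex LC-MS/MS with equalised channel sums, applied to the supernatant after 21,000xg for 90 min. Samples were crude K562 extract at 1 mg/mL protein in PBS pH 7.4 with 1 mM MgCl2, treated with 10 μM compound for 30 min, heated for 3 min across 48°C-58°C, pooled and brought to 0.5% NP-40 at 4°C. Values are log-two fold changes in thermal stability relative to solvent controls, from duplicates.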

Chain of UniProt Q8WUM0 (Q8WUM0 whole entry, looked up): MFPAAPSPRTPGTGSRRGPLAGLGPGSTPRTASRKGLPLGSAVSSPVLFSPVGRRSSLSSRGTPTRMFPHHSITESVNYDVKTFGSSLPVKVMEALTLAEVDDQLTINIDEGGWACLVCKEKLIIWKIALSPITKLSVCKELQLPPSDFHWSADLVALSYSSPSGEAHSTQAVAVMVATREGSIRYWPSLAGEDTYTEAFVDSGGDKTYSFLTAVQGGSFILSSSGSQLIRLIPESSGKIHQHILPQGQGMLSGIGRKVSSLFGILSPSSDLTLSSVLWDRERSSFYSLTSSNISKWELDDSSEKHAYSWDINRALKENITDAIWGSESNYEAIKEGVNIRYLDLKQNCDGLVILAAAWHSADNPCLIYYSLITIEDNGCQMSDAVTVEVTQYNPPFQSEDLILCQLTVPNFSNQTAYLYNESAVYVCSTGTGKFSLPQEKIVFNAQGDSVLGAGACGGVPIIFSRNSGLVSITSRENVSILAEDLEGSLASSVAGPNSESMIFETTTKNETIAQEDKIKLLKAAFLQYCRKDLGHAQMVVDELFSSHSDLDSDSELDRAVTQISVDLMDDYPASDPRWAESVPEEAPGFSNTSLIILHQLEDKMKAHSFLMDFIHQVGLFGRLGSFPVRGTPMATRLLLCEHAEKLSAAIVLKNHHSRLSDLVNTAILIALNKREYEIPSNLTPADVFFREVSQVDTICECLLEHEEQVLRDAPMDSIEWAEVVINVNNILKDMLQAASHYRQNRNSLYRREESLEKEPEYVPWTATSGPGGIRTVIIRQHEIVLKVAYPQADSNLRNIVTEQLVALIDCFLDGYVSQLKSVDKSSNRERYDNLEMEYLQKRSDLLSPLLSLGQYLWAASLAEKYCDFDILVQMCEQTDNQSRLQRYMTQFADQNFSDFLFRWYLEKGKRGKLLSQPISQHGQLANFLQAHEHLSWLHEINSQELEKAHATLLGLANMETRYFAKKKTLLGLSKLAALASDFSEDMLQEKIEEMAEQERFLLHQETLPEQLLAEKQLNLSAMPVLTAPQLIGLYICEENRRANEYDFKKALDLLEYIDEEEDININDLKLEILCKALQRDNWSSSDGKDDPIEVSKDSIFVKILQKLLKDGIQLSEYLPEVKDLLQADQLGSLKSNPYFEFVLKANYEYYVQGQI
Chain of UniProt Q9Y314 (Q9Y314 whole entry, looked up): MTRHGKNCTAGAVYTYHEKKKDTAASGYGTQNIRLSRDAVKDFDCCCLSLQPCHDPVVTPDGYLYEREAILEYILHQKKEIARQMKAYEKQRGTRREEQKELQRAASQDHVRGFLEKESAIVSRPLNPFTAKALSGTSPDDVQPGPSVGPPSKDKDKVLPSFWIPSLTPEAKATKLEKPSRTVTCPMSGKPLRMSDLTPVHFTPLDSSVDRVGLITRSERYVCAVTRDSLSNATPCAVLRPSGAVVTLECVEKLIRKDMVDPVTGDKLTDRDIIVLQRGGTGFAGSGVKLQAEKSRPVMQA
Chain of UniProt Q9BTX1 (Q9BTX1 whole entry, looked up): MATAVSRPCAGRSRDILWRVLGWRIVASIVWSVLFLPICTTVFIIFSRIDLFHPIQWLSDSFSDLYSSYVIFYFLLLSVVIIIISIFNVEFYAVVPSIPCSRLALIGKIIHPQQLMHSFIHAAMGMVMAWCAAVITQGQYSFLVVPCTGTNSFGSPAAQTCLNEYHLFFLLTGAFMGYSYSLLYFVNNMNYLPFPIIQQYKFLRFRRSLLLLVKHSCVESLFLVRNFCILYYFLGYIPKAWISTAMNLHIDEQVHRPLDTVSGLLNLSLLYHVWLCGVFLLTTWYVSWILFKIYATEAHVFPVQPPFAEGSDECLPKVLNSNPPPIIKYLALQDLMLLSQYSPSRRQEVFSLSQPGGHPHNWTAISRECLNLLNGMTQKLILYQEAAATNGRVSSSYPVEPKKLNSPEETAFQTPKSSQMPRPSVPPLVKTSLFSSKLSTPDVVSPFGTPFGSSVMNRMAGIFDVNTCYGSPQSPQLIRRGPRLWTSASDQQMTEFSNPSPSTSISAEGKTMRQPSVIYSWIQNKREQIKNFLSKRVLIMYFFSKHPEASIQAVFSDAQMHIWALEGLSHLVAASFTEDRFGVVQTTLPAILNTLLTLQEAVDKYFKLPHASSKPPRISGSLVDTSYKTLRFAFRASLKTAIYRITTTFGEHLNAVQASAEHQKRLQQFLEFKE
Chain of UniProt Q5SRE5 (Q5SRE5 whole entry, looked up): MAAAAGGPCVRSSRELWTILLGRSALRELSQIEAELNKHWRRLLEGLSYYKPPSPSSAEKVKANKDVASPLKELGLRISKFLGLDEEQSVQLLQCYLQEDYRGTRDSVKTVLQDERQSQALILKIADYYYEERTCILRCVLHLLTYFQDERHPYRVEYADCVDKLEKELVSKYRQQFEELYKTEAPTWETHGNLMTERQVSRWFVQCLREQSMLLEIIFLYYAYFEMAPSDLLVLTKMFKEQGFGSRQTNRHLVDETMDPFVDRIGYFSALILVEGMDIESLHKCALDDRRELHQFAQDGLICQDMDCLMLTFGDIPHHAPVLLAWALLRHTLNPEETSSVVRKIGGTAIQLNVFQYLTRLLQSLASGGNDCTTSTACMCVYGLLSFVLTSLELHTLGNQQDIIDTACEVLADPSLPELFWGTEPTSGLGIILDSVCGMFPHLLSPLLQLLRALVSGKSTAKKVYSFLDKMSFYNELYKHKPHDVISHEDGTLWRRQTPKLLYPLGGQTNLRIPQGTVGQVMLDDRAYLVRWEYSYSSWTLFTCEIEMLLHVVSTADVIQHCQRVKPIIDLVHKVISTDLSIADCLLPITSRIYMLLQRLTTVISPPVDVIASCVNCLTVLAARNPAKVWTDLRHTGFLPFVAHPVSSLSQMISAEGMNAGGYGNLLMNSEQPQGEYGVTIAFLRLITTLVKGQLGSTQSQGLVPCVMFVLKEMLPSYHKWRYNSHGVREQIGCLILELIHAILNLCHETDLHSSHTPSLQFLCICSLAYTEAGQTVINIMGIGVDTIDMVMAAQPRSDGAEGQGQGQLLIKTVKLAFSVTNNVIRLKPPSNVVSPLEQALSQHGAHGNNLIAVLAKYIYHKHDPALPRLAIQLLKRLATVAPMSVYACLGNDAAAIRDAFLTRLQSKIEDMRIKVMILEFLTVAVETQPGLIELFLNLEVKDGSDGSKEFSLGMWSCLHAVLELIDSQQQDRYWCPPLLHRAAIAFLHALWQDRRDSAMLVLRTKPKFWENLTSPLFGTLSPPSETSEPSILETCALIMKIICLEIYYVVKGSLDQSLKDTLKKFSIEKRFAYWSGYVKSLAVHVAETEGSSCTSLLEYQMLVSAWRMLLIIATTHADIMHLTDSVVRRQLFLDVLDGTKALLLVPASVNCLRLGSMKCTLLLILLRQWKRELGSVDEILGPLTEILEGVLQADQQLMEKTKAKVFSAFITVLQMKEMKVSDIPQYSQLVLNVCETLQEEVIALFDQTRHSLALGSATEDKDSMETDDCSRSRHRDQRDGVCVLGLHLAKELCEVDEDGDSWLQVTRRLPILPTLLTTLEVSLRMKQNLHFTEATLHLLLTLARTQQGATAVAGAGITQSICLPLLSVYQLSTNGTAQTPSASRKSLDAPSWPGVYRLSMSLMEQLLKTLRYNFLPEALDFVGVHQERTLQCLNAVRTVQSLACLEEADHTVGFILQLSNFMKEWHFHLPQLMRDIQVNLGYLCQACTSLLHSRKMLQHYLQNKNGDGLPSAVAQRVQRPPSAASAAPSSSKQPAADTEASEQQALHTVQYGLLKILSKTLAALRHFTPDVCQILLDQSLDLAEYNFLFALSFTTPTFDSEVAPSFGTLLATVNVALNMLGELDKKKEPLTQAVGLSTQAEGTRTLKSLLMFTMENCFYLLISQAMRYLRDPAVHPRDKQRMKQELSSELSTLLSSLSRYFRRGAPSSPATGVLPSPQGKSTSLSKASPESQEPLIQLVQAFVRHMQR
Chain of UniProt P04181 (P04181 whole entry, looked up): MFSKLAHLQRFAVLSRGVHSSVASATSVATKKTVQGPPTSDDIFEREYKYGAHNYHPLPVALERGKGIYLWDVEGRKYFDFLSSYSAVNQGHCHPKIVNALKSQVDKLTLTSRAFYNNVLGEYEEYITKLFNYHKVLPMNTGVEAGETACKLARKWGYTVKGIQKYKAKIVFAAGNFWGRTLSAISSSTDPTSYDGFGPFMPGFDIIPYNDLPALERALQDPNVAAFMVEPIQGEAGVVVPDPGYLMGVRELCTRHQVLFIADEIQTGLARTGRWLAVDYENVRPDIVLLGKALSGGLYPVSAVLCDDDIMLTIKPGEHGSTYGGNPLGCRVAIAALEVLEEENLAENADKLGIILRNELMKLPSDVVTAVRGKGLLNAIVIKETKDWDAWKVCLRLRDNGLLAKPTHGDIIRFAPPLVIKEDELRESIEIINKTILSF
Chain of UniProt P30419 (P30419 whole entry, looked up): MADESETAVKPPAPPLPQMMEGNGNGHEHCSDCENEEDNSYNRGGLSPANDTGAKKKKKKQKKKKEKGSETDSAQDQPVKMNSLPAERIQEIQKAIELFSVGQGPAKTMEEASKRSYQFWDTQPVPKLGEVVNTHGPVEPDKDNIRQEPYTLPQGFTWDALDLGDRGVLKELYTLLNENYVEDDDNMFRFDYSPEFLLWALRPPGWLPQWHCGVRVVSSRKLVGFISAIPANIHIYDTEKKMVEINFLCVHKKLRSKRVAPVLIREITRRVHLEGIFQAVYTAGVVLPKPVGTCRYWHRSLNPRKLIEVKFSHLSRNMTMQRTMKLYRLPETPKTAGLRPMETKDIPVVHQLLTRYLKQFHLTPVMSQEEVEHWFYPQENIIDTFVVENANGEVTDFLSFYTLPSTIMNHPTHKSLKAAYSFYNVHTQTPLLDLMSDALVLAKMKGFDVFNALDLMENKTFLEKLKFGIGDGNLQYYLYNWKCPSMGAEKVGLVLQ
Chain of UniProt Q15843 (Q15843 whole entry, looked up): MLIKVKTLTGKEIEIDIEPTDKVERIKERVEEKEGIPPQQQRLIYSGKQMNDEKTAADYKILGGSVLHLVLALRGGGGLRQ
Chain of UniProt Q9Y530 (Q9Y530 whole entry, looked up): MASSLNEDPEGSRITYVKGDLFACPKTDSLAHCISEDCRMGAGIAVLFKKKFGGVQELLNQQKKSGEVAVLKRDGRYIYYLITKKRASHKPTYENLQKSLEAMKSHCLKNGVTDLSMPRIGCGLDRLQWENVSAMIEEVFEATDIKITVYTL

log2 fold change, inactive:
NCOR1 (UniProt O75376) 0.014, NSL1 (UniProt Q96IY1) -0.005, NLRP2 (UniProt Q9NX02) -0.015, OAT (UniProt P04181) 0.042, MYBL2 (UniProt P10244) 0.008, NOSIP (UniProt Q9Y314) 0.002, MTMR6 (UniProt Q9Y217) -0.027, NMT1 (UniProt P30419) -0.036, NEK7 (UniProt Q8TDX7) 0.003, NUP93 (UniProt Q8N1F7) 0.015, NCAPD3 (UniProt P42695) -0.022, MYOM1 (UniProt P52179) 0.292, NFIC (UniProt P08651) -0.032, OSBPL6 isoform 5 (UniProt Q9BZF3) -0.026, PAK4 (UniProt O96013) 0.028, OLA1 (UniProt Q9NTK5) 0.004, MRPS12 (UniProt O15235) -0.013, NUP160 (UniProt Q12769) 0.022, NCKAP1L (UniProt P55160) -0.001, NPLOC4 isoform 2 (UniProt Q8TAT6) 0.018, NFATC2 (UniProt Q13469) 0.044, NOSTRIN (UniProt Q8IVI9) 0.019, NEDD8 (UniProt Q15843) 0.038, NFKBIE (UniProt O00221) -0.017, PAFAH1B3 (UniProt Q15102) 0.003, NUCB2 (UniProt P80303) -0.007, MTFP1 (UniProt Q9UDX5) 0.02, NIPBL (UniProt Q6KC79) -0.005, OGFR (UniProt Q9NZT2) -0.018, NDC1 (UniProt Q9BTX1) -0.012, NUP188 (UniProt Q5SRE5) -0.009, PAXBP1 (UniProt Q9Y5B6) -0.02, MVB12A (UniProt Q96EY5) 0.016, NUP133 (UniProt Q8WUM0) 0.011, OARD1 (UniProt Q9Y530) 0.02
